SARS PLpro yeast: qHTS of Yeast-based Assay for SARS-CoV PLP | S. cerevisiae expressing SARS-CoV PLpro, growth rescue | Potency, µM (highest dose often 32.9 µM), for inactives: top-dose activity, positive = growth rescue, hits mostly activators | 0.19% of 330,000 active | AID 485353, 2010; note: 0% is about no effect; nearly all actives have a fitted effect of over 55% in size
NS1 inh: qHTS Assay for Inhibitors of Influenza NS1 Protein Function. Potency, µM (doses to about 46.1 µM), for the others: at the highest dose activity, positive = more growth. 0.4% of 270,000 active; note: actives are rising curves; nearly all actives have a fitted effect of over 50% in size
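OD600 was taken as the measure of yeast growth restored by compound in an NS1-expressing S. cerevisiae strain. Cells had been washed out of glucose medium and diluted 1:100 into galactose -URA medium, pH 6.0.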
Pf growth 48h: Primary qHTS for delayed death inhibitors of the malarial parasite plastid, 48 hour incubation. P. falciparum luciferase growth in erythrocytes, 48 h. Potency, µM (highest dose often 28.7 µM), inactives show at the highest dose activity change, negative = inhibition, usual class: inhibitors. 5.9% of 310,000 active; active = well fitted inhibition curve with a large enough effect; inconclusive = small, poorly fitted or top-dose-only effect, or another doubt; inactive = no such curve, though single readings can be large or run the other way; note: % is set by controls: 0 for no effect and ±100 for the full control effect
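Compounds are pin-transferred into medium, infected erythrocytes (2% hematocrit, 0.1% parasitemia final) are added, and plates sit one parasite generation at 37 C in 5% CO2. Detection reagent is then added and luminescence measured.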
Pf growth 96h: Primary qHTS for delayed death inhibitors of the malarial parasite plastid, 96 hour incubation. P. falciparum luciferase reporter growth, 96 h. Potency, µM (titrated, usually from 28.7 µM), for inactives: top-dose activity change, negative = inhibition, usual class: inhibitors. 6.9% of 320,000 active; active = well fitted inhibition curve with a large enough effect; inconclusive = small, poorly fitted or top-dose-only effect, or another doubt; inactive = no such curve, though single readings can be large or run the other way; note: % is set by controls: 0 for no effect and ±100 for the full control effect
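Infected RBCs, 2% Hct / 0.05% parasitemia final; luciferase-reporter P. falciparum; cpd 96 h, 37 C, 5% CO2; luciferase detection reagent; luminescence.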
RE007 growth inh: qHTS Assay for Inhibitors of the HIV-1 protein Vpr; S. pombe RE007 Vpr strain, BacTiter-Glo ATP luminescence, 24 h; Potency, µM (series often up to 92.2 µM), for the others: top-dose activity change, negative = less growth, most hits filed as inhibitors; 0.21% of 360,000 active; AID 651644, 2012; active = well fitted falling curve with a large enough effect; inconclusive = small, poorly fitted or top-dose-only effect; inactive = no such curve, though single readings can be large or run the other way; note: % is set by controls: 0 for no effect and ±100 for the full control effect; nearly all actives have a fitted effect of over 50% in size
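Fission yeast RE007 carrying one integrated HIV-1 vpr copy, seeded at OD 0.01 in PMG+AL medium with 23 nL pinned compound. Grown 24 h at 30 degrees; viability read by BacTiter-Glo luminescence after 5 min.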
Starred values were filed as active, the others as inactive; ? = inconclusive; / = no result given; [ ] = another dose, or the depositor's remark. An excerpt weighted towards active compounds, which were near 9.5% of everything screened. Unless noted, calls come from the whole dose curve. Potency is the fitted concentration of half-maximal effect.

SMILES	SARS PLpro yeast	NS1 inh	Pf growth 48h	Pf growth 96h	RE007 growth inh
Cc1ccc(S(=O)(=O)Nc2ccc(C(=O)Nc3ccncc3)cc2)cc1	15.0%	3.7%	-26.1%	10.4µM*	-13.3%
CSCCC(=O)Nc1nc(-c2ccccn2)cs1	7.3%	/	?	?	-0.7%
CC1CCN(C(=O)COC(=O)Cc2ccc(Br)cc2)CC1	0.1%	4.2%	11.0%	30.3%	-4.3%
O=C(C1CC(=O)N(c2ccc(F)cc2)C1)N1CCN(c2ccc(F)cc2)CC1 (stereo not given)	-0.9%	-13.4%	-3.5%	?	-7.2%
CC(C)c1ccccc1-n1c(SCc2cc(=O)oc3ccc4ccccc4c23)nnc1-c1cccnc1	-6.6%	?	13.1µM*	8.28µM*	-21.4%
O=C(O)CCC(=O)Nc1ccc(Sc2ccc([N+](=O)[O-])cc2)cc1	7.3%	-2.6%	9.3%	-7.1%	5.7%
Cc1ccccc1OCCC(=O)OCC(=O)Nc1c(C)nn(-c2ccccc2)c1C	-3.4%	/	4.2%	60.1%	-10.7%
CC1(C(=O)NS(=O)(=O)c2ccccc2C(F)(F)F)CCN1C(=O)c1cccc(F)c1 (stereo not given)	/	/	/	/	11.4%
CCC(=O)N1CCc2cc(S(=O)(=O)NCCC(=O)Nc3ccccc3C)ccc21	-2.8%	-4.7%	?	11.7µM*	4.7%
COc1ccc(C(=O)NCCCn2nc(C)cc2C)cc1S(=O)(=O)N1CCOCC1	-0.7%	/	-18.9%	-4.2%	-6.5%
CCN1CC(CN(C)Cc2cn(-c3ccc(C)cc3)nc2-c2cccc(C)c2)CC1=O (stereo not given)	1.0%	-2.0%	10.4µM*	?	-3.3%
CCSCC[C@H](N)C(=O)O	/	1.4%	/	/	/
COc1ccc(N2CCN(C(c3cccs3)C(C)NS(=O)(=O)c3ccccc3)CC2)cc1 (stereo not given)	-5.8%	-40.3%	13.1µM*	?	-19.2%
Cc1ccc(N(C(=O)Cn2nnc(-c3ccc(C)o3)n2)C(C(=O)NC2CCCC2)c2ccncc2)cc1 (stereo not given)	0.1%	0.5%	0.0%	10.4µM*	3.9%
O=C(/C=C/c1ccc(O)cc1)c1ccccc1	-1.8%	-58.1%	42.9%	-8.6%	50.1µM*
O=C(CN1C(=O)NC(c2ccccc2)(c2ccccc2)C1=O)N1CCN(c2ccccc2F)CC1	1.5%	/	13.1µM*	?	4.0%
CC/C(C)=N\N=C\c1c(O)n(CC)c2cc(C3=NNC(=O)CC3)ccc12	7.2%	?	?	10.4µM*	-0.2%
CC(C)CCC(=O)N1CCOC1=O	-2.1%	4.7%	10.1%	7.0%	3.9%
CC(Oc1ccc(F)cc1)C(=O)N(CCC1=CCCCC1)c1c(N)n(Cc2ccccc2)c(=O)[nH]c1=O (stereo not given)	-2.6%	/	?	9.28µM*	-15.3%
C[C@H](CO)N1C[C@H](C)[C@@H](CN(C)C(=O)Nc2ccccc2)Oc2ccc(NC(=O)CCC(F)(F)F)cc2C1=O	-27.7%	/	/	/	-3.0%
Cc1ccc(NC(=O)CSc2nc(NS(=O)(=O)c3ccccc3)cc(=O)[nH]2)cc1	-0.5%	7.4%	/	3.7µM*	14.0%
COc1cc(/C=C/C(=O)OCC(=O)NCCN2C(=O)CSC2=O)ccc1OCC#N	-1.3%	/	?	10.4µM*	-4.0%
COc1ccc(-c2nc(CCNS(=O)(=O)c3ccc4c(c3)OCCO4)cs2)cc1	-16.1%	-19.0%	-12.6%	?	-7.8%
O=C(Nc1cccnc1Cl)C1=NN(c2ccccc2)C(=O)CC1	-1.8%	-23.6%	?	?	10.7%
CCn1c(=O)c(C(=O)CN2CCN(S(=O)(=O)c3ccccc3)CC2)c(N)n(Cc2ccccc2)c1=O	0.6%	/	-11.8%	?	-6.7%
SMILES	SARS PLpro yeast	NS1 inh	Pf growth 48h	Pf growth 96h	RE007 growth inh
COc1cc(CN2CCN(CC#Cc3ccccc3)CC2CCO)cc(OC)c1 (stereo not given)	0.4%	-11.1%	-14.7%	?	-24.1%
CCN(CC)S(=O)(=O)c1ccc(NC(=O)C2CC(=O)N(c3ccc4c(c3)OCCO4)C2)cc1 (stereo not given)	/	/	/	/	-25.4%
Cc1cccc(C(=O)Nc2cc(S(=O)(=O)N3CCOCC3)ccc2N2CCCCC2)c1	-3.4%	/	7.38µM*	?	-5.9%
CCCSc1ccc([C@H]2N[C@@](Cc3ccccc3)(C(=O)OC)[C@H]3C(=O)N(CC)C(=O)[C@@H]23)cc1	3.7%	/	1.47µM*	1.04µM*	0.7%
COc1ccc(C2=NN(CC(=O)Nc3ccccc3C)C(=O)CC2)cc1	-2.9%	-3.6%	4.15µM*	?	-12.0%
Cc1nc(SCc2cccc(F)c2)c2oc3ccccc3c2n1	-0.8%	-1.9%	10.4µM*	?	3.0%
COC(=O)c1ccc(CSc2nc3ccccc3c(=O)n2-c2ccc(OC)c(OC)c2)o1	-9.8%	7.6%	8.28µM*	/	12.2%
CCn1c(=N)n(CC(=O)c2ccc(Br)s2)c2ccccc21	-0.2%	-2.1%	?	?	-2.9%
O=C(Nc1ccccc1N1CCCCC1)c1ncoc1-c1cccc(F)c1	0.1%	5.7%	?	?	-3.1%
CN(Cc1ccc(-n2cccn2)cc1)Cc1cn(C)nc1-c1ccccc1F	0.4%	2.4%	-19.8%	?	-8.9%
COc1cccc(-c2cc(C(=O)Nc3ccc4c(c3)OCCO4)c3ccccc3n2)c1	5.0%	12.5%	9.28µM*	6.57µM*	/
CSc1ccccc1NC(=S)NC1CCCC1	8.8%	-12.1%	?	?	-11.8%
CCCCCC(=O)N1C[C@@H](n2cc(-c3ccc(F)cc3)nn2)[C@H](O)C[C@@H]1c1ccc(OC)cc1	/	/	/	/	13.1%
CC(=O)[C@H]1CC[C@H]2[C@@H]3C=CC4=CC(=O)CC[C@@]4(C)[C@H]3CC[C@]12C	/	/	-12.0%[12.8 µM]	-19.5%[12.8 µM]	/
CC(=O)NC1=C(N(C)C2CCS(=O)(=O)C2)C(=O)c2ccccc2C1=O (stereo not given)	4.1%	19.9%	13.1µM*	2.08µM*	-15.6%
CC(=O)c1cccc(NC(=O)N2CCCC2C(=O)NCc2ccc3c(c2)OCO3)c1 (stereo not given)	-0.3%	4.7%	?	13.1µM*	-7.9%
CCOC(=O)c1c(C)n(C)c2ccc(OC)c(NC(=O)CN3CCC(C(=O)OCC)CC3)c12	-0.8%	2.4%	?	3.29µM*	13.2%
Cc1cc(/C=N/Nc2nc(N3CCOCC3)nc(N3CCOCC3)n2)c(C)n1-c1ccccc1	-2.0%	/	9.28µM*	62.0%	7.3%

Assay outcomes deposited in PubChem BioAssay by National Center for Advancing Translational Sciences (NCATS).
